The test system of assay [1] is Plasmodium falciparum Sir2 (PF13_0152, Sir2A). As to the kind of experiment: pfSir2 binders on small-molecule microarrays, primary screen, biochemical, small-molecule microarray, 635 nm fluorescence (AID 1098).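 Note: score merges spot fluorescence intensity with its signal-to-noise ratio.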 The following applies: small-molecule microarray binding, fluorescence 635 nm; higher = more signal.
Assay [2] can be described thus: small-molecule microarray binders of probe aDKK1, primary screen, biochemical, biotinylated probe, 635/667 nm fluorescence (AID 1099).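 Note: score merges 667nm spot fluorescence with signal to noise across triplicate slides; reference of the scale not given here.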 Conditions: higher = more signal.
Assay [3] can be described thus: small-molecule microarray binders of probe aCHRDL2, primary screen, biochemical, biotinylated probe, 635/667 nm fluorescence (AID 1100). The following applies: higher = more signal.
The nature of assay [4]: splicing luciferase reporter signal modulators, primary screen, spliceosome inhibition project, cell-based, HEK293, splice +/- reporter (AID 1101).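 Note: HEK293 cells carrying a splicing-competent luciferase reporter gene; test concentration not given here.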 Conditions: luminescence, 24 h, higher = more signal, called active from +8 up or from −8 down. A general note: A reporter such as luciferase makes a cellular process visible.
In assay [5] the target is Fibroblast growth factor 10 (Homo sapiens) (UniProt O15520). As to the kind of experiment: FGF10 binders on small-molecule microarrays, primary screen, biochemical, small-molecule microarray, 635 nm fluorescence (AID 1102). The following applies: FGF10 binding, fluorescence 635 nm, higher = more signal.
Assay [6] concerns glycogen synthase kinase-3 (GSK3A per assay name; protocol says GSK3B). As to the kind of experiment: GSK3 binders on small-molecule microarrays, primary screen, biochemical, small-molecule microarray, 635 nm fluorescence, GSK3A (AID 1103). Note: the record names both GSK3A and GSK3B. The following applies: small-molecule microarray binding, fluorescence 635 nm; higher = more signal.
Assay [7] concerns the target Epidermal growth factor receptor (Homo sapiens) (UniProt P00533). As to the kind of experiment: EGFR binders on small-molecule microarrays, primary screen, biochemical, small-molecule microarray, 635 nm fluorescence (AID 1104).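 Note: score merges 667 nm emission intensity with spot signal to noise over triplicate slides.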 Conditions: EGFR binding, higher = more signal.
Assay [8] addresses Follistatin-related protein 3 (Homo sapiens) (UniProt O95633). As to the kind of experiment: FSTL3 binders on small-molecule microarrays, primary screen, biochemical, small-molecule microarray, 635 nm fluorescence (AID 1105).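 Note: score merges emission near 667 nm and signal to noise per printed spot across three slides.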 Conditions: FSTL3 binding, higher = more signal.
For assay [9], the target named is Dickkopf-related protein 1 (Homo sapiens) (UniProt O94907). As to the kind of experiment: DKK1 binders on small-molecule microarrays, primary screen, biochemical, small-molecule microarray, 635 nm fluorescence scan (AID 1106).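 Note: score merges emission near 667 nm with signal to noise over three replicate slides.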 Conditions: DKK1 binding, higher = more signal.
Assay [10] has as its system Inhibin beta A chain (activin A). As to the kind of experiment: INHBA (activin A) binders on microarrays, primary screen, biochemical, small-molecule microarray, 635 nm fluorescence scan (AID 1107).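 Note: mouse activin A protein probed at 4.33 µg/mL on printed slides; score merges bound-protein fluorescence near 667 nm with spot signal-to-noise.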 Conditions: small-molecule microarray binding, higher = more signal.

This is an account of results in PubChem BioAssay.

Calls of active or inactive are those of the source.

Chain of Dickkopf-related protein 1 (Homo sapiens) (O94907 whole entry, looked up): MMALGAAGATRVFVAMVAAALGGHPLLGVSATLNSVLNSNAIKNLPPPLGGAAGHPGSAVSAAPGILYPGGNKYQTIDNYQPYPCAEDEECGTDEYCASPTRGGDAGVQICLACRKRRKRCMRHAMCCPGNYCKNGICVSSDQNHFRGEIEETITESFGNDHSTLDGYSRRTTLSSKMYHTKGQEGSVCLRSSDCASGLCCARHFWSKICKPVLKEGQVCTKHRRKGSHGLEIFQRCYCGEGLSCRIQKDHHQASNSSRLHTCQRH
Chain of Epidermal growth factor receptor (Homo sapiens) (P00533 whole entry, looked up): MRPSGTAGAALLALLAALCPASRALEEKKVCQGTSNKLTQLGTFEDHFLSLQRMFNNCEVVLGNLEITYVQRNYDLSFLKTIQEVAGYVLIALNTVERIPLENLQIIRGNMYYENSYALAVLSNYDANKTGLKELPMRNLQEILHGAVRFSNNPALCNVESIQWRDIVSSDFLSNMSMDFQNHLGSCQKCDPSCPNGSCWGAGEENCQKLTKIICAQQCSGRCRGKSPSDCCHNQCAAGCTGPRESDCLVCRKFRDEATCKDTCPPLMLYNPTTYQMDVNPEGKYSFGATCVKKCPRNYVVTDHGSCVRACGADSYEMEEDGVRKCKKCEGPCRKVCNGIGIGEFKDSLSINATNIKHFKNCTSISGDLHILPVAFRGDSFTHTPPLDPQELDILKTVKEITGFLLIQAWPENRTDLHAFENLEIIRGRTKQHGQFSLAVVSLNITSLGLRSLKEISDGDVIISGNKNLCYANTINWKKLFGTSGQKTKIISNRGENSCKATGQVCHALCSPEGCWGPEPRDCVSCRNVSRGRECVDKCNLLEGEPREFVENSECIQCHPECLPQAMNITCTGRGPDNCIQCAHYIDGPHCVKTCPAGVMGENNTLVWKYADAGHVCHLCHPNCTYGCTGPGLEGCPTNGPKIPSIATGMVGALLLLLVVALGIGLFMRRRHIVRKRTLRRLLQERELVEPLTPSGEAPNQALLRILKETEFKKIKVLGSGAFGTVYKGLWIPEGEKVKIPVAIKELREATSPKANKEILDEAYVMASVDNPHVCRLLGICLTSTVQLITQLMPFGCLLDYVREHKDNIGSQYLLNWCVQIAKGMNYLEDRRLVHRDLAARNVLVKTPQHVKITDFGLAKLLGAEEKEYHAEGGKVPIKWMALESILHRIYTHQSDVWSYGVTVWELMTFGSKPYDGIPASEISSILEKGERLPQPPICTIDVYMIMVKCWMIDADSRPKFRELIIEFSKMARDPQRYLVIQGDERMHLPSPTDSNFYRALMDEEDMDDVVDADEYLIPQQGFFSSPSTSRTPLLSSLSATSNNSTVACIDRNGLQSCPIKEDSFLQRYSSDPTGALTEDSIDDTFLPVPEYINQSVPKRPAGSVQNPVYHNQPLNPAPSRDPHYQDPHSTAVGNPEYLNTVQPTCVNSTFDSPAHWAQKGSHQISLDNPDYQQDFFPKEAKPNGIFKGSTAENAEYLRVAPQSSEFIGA
Chain of Follistatin-related protein 3 (Homo sapiens) (O95633 whole entry, looked up): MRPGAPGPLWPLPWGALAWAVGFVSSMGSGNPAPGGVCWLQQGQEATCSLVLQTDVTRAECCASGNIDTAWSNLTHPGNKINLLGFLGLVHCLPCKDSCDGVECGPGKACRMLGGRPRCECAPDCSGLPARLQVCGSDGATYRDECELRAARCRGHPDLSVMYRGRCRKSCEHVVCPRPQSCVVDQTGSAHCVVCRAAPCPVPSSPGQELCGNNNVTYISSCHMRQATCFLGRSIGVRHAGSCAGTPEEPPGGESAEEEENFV
Chain of Fibroblast growth factor 10 (Homo sapiens) (O15520 whole entry, looked up): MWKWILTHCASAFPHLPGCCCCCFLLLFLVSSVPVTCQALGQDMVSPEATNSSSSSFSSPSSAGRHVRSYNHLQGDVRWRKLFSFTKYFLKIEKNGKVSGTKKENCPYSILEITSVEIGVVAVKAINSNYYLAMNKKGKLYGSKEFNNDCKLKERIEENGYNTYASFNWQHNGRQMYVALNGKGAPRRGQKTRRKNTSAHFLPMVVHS

Regarding `COc1ccc(C#Cc2ccc3c(c2)[C@]2(C(=O)N3)[C@H](c3ccc(O)cc3)N3[C@H](c4ccccc4)[C@H](c4ccccc4)OC(=O)[C@H]3[C@@H]2C(=O)Nc2nc3ccccc3s2)cc1`, the composite z-score in [1] was found to be 1.48; in assay [2], 0.223; in assay [3] it was 0.342; in assay [5], 1.28; in assay [6], 1.31; in [7], 0.45. The composite z-score in [8] is 1.2; in assay [9] it was 0.775; in [10] it was -0.604. Besides, in assay [4], the z-score was -0.793 (inactive).

On to `O=C1N(Cc2ccccc2)c2ccccc2C[C@]12N=C(c1ccc(OCCCO)cc1)O[C@@H]2c1ccccc1`, for which the composite z-score in assay [1] came to 0.25; in assay [2] it was 0.035; in assay [3] it was 0.333; in assay [5], 0.796; in assay [6], 0.914; in assay [7] it was 0.498. In addition, the composite z-score turned out to be 0.935 in [8], 0.271 in assay [9] and 0.736 in assay [10]. For the same compound, the z-score in assay [4] was 0.214 (inactive).

`C#CCN([C@@H](Cc1ccccc1)C(=O)OC)[C@@H](/C=C/C1CC1)[C@H](O)Cc1ccccc1`: the composite z-score was -0.437 in [1]; -0.575 in assay [2]; 0.37 in assay [3]; -0.496 in assay [5]; -0.489 in [6]; -0.473 in assay [7]. The composite z-score in assay [8] is -0.494; in assay [9] it was -0.185; in assay [10], 1.49. Further, in assay [4], the z-score was 0.414 (inactive).

Regarding `COc1cc2c(cc1O)C=[N+](Cc1sc3ccccc3c1Cl)CC2`, the composite z-score was 0.209 in assay [1]; 0.0295 in assay [2]; 0.494 in assay [3]; -0.0275 in assay [5]; 0.0717 in [6]; 0.454 in assay [7]. The composite z-score in assay [8] is -0.0687; in [9], 0.396; in [10] it was 1.19. Moreover, the z-score in assay [4] is 0.134 (inactive).

For the compound `CCCCC(O)C1C=CC2C(=O)N(C)C(=O)C2N1N(c1ccccc1)c1ccccc1` (stereo not given), the composite z-score in [1] stood at 1.5; in assay [2], 0.866; in assay [3], 1.31; in [5], 0.42; in [6] it was 1.02; in assay [7] it was 0.0978. Further, the composite z-score is 0.424 in assay [8], -0.73 in assay [9] and 1.18 in assay [10]. The z-score in [4] was 1.44 (inactive).

For `C[N+](C)(C)CCCC[C@@H]1NC(=O)[C@@H]2C[C@H](C(=O)NCCCCCCN)[C@H](c3cccc(OCCO)c3)N2C1=O`, the composite z-score in assay [1] was found to be 1.16; in assay [2] it was 1.85; in assay [3] it was 1.14; in [5], 0.766; in assay [6] it was 1.29; in assay [7] it was 0.132. The values for the composite z-score in [8], in assay [9] and in assay [10] were 0.776, 0.695 and 1.4, respectively. Moreover, the z-score in assay [4] was -0.111 (inactive).

As to `CCCNC(=O)[C@@H]1c2ccccc2C(=O)N(Cc2ccc(OC(F)(F)F)cc2)[C@H]1c1ccc(CO)cc1`, the composite z-score is 1.3 in assay [1]; 0.53 in assay [2]; 0.653 in [3]; 0.402 in assay [5]; 0.284 in assay [6]; -0.0259 in [7]. For the same compound, the composite z-score in assay [8] was 0.0777; in [9], 0.0637; in [10], 0.0914. For the same compound, the z-score in assay [4] was 0.0883 (inactive).

Take `COCCOC(=O)N1C(=O)[C@@]2(c3cc(C#CC4=CCCCC4)ccc31)[C@H](c1ccccc1OCCO)N1[C@H](c3ccccc3)[C@H](c3ccccc3)OC(=O)[C@H]1[C@@H]2C(=O)NC[C@H](O)c1ccccc1`: the composite z-score in [1] is 1.53; in assay [2], 0.036; in assay [3], -0.135; in [5], 1.19; in [6] it was 1.3; in [7], 0.741. Besides, the composite z-score in assay [8] came out at 1.42; in [9], 0.752; in assay [10], 0.755. Besides, in assay [4], the z-score is -1.76 (inactive).

Consider `COc1ccc([Si](C)(C)[C@@H]2[C@@H](CCO)O[C@]3(C(=O)N(Cc4ccccc4)c4ccc(NC(=O)[C@H](C)O)cc43)[C@H]2C)cc1`, for which the composite z-score was 0.728 in [1]; -0.106 in assay [2]; -0.147 in assay [3]; 0.867 in [5]; 1.29 in assay [6]; 0.778 in [7]. Also, the composite z-score in assay [8] was 1.14; in assay [9], 0.43; in assay [10], -0.159. Also, the z-score in [4] was -1.75 (inactive).

`CS(=O)(=O)CCOC(=O)C1=CC(CCCO)=CC(c2ccc(CN3CCCC3)cc2)N(Cc2sc3ccccc3c2Cl)C=C1C(=O)OCCS(C)(=O)=O` (stereo not given): the composite z-score in [1] was 1.37; in assay [2] it was 0.518; in [3] it was -0.0725; in assay [5], 1.34; in [6], 1.33; in assay [7], 0.558. Besides, the composite z-score in assay [8] worked out at 1; in [9], 0.858; in assay [10], 1.34. For the same compound, the z-score in assay [4] was 0.576 (inactive).

For `C=CCC(OC(C)=O)[C@@H]1[C@@H](N(Cc2ccc(-c3cccc(C(F)(F)F)c3)o2)C(=O)Cc2ccc(OC)cc2)c2cc(OCCCO)ccc2N1C(=O)c1ccc(-c2ccccc2)cc1` (stereo not given in full), the composite z-score in assay [1] was -0.318; in [2], -0.0755; in assay [3] it was 0.541; in assay [5] it was -0.165; in [6] it was -0.522; in assay [7], -0.577. For the same compound, the composite z-score is -0.119 in [8], -0.434 in assay [9] and 1.39 in assay [10]. For the same compound, in assay [4], the z-score is -1.13 (inactive).

As to `OCCCC1=CC(c2ccc(CN3CCCC3)cc2)N(Cc2cc3c(cc2Br)OCO3)CC1` (stereo not given), the composite z-score in assay [1] worked out at 0.216; in assay [2], 0.0738; in assay [3], 0.732; in [5], 0.477; in [6], 0.328; in [7], 0.259. The composite z-score in [8] amounted to 0.809; in assay [9] it was 1.14; in [10], 1.57. For the same compound, the z-score in [4] is 0.361 (inactive).

Turning to `CC(=O)NCCCC[C@@H]1NC(=O)[C@@H]2C[C@H](C(=O)NCCCCCN)[C@H](c3ccc(O)cc3)N2C1=O`, the composite z-score in assay [1] amounted to 1.49; in assay [2], 1.07; in [3], 0.656; in assay [5] it was 1.23; in [6], 1.28; in assay [7] it was 0.662. For the same compound, the composite z-score in [8] was found to be 1.02; in [9], 1.33; in assay [10], 1.26. The z-score in assay [4] was 0.194 (inactive).
